{"source": "PubChem BioAssay (EPA / NIEHS)", "note": "Results filed as inconclusive are left out. The source made the active and inactive calls. Rule for the calls: active = hit-call score of the fitted dose curve at least 0.9, where 1 is the maximum; inconclusive = response in the unintended direction; inactive = score below 0.9.", "data": [{"target": "human Retinoid X Receptor beta (RXRb), RXRB (gene 6257) (UniProt P28702)", "sequence (P28702 whole entry, looked up, the tested form may be a part)": "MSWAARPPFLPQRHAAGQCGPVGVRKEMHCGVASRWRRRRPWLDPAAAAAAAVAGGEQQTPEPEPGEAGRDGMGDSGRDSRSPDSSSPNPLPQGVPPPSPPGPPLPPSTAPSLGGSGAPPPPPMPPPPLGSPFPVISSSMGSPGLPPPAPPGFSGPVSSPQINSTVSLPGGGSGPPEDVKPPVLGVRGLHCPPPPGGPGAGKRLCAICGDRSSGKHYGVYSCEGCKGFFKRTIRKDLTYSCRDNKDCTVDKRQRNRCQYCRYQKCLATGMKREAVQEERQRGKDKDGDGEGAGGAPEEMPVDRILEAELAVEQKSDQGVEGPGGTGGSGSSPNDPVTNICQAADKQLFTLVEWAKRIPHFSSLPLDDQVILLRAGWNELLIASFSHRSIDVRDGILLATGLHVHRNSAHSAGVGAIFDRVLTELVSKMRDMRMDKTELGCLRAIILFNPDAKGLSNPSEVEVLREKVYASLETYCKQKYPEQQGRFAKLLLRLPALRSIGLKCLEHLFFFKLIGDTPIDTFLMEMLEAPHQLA", "experiment": "ATG_RXRb_TRANS: Attagene TRANS-FACTORIAL HepG2 Assay for human Retinoid X Receptor beta (RXRb) (AID 2283013)", "method_in_brief": "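Chimeric receptor-Gal4 activity was assessed in transiently transfected human HepG2 cells after 24 h exposure. Transcripts from GAL4-UAS reporters were quantified by fluorescent RT-PCR and capillary electrophoresis, with DMSO as negative control and baseline.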", "values": [{"compound": "CC(=O)OC1C2(C)CCC(C2)C1(C)C", "note": "(centres undefined)", "outcome": "inactive"}, {"compound": "CCN(Cc1cccc(S(=O)(=O)O)c1)c1ccc(C(=C2C=CC(=[N+](CC)Cc3cccc(S(=O)(=O)[O-])c3)C=C2)c2ccccc2)cc1", "outcome": "inactive"}, {"compound": "CCCCCc1ccc(Cl)cc1", "outcome": "inactive"}, {"compound": "CC(=O)OCC(=O)[C@@]12N=C(C)O[C@@H]1C[C@H]1[C@@H]3CCC4=CC(=O)C=C[C@]4(C)[C@H]3[C@@H](O)C[C@@]12C", "AC50": "1.62 µM (active)"}, {"compound": "CCCCCCC1(C)CCC(=O)O1", "note": "(centres undefined)", "outcome": "inactive"}, {"compound": "CC(=O)Nc1ccc2c(c1)Cc1cc(NC(C)=O)ccc1-2", "outcome": "inactive"}, {"compound": "CC1=CC[C@H](C(C)C)C=C1", "AC50": "40.2 µM (active)"}, {"compound": "Cc1cc(=O)n(-c2ccccc2)n1C", "outcome": "inactive"}, {"compound": "CC(C)CCCCCOC(=O)CCS", "outcome": "inactive"}, {"compound": "CC(C)(C)c1ccc(OC(=O)c2ccccc2O)cc1", "AC50": "177 µM (active)"}, {"compound": "O=C1c2ccccc2C(=O)C1c1nc2ccccc2c(Br)c1O", "outcome": "inactive"}, {"compound": "CCCCCCCCCCc1ccccc1", "AC50": "49.1 µM (active)"}, {"compound": "O=C(OCC1CCC2OC2C1)C1CCC2OC2C1", "note": "(centres undefined)", "outcome": "inactive"}, {"compound": "CC(C)(C)c1ccc(N)cc1", "outcome": "inactive"}, {"compound": "NNC(=O)c1cccc(C(=O)NN)c1", "outcome": "inactive"}, {"compound": "COC(=O)c1ccccc1OC", "outcome": "inactive"}, {"compound": "CCOCC(=O)O", "outcome": "inactive"}, {"compound": "C=C(C)[C@@H]1CCC2=CCC[C@@H](C)[C@]2(C)C1", "AC50": "47.6 µM (active)"}]}, {"target": "human Thyroid Receptor alpha (THRa1), THRA (gene 7067) (UniProt P10827)", "sequence (P10827 whole entry, looked up, the tested form may be a part)": "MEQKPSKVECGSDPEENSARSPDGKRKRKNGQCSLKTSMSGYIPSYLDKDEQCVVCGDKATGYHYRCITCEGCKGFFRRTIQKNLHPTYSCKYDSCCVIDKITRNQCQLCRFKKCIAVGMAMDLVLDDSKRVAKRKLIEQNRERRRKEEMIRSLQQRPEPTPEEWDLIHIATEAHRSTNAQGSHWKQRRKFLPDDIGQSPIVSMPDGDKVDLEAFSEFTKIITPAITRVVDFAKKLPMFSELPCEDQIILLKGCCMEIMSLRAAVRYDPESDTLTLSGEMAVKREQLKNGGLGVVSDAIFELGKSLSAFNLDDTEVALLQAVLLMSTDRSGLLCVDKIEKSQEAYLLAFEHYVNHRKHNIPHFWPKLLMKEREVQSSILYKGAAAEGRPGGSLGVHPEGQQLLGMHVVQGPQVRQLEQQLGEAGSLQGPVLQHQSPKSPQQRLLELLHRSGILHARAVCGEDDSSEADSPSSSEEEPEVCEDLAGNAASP", "experiment": "ATG_THRa1_TRANS: Attagene TRANS-FACTORIAL HepG2 Assay for human Thyroid Receptor alpha (THRa1) (AID 2283014)", "method_in_brief": "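Measured here is mRNA from a GAL4-UAS reporter in transfected HepG2 cells carrying a Gal4-fused receptor, 24 h post-dose. DMSO served as negative control and baseline.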", "values": [{"compound": "CO[Si](CCC1CCC2OC2C1)(OC)OC", "note": "(centres undefined)", "outcome": "inactive"}, {"compound": "CC(=O)OC1C2(C)CCC(C2)C1(C)C", "note": "(centres undefined)", "outcome": "inactive"}, {"compound": "CCN(Cc1cccc(S(=O)(=O)O)c1)c1ccc(C(=C2C=CC(=[N+](CC)Cc3cccc(S(=O)(=O)[O-])c3)C=C2)c2ccccc2)cc1", "outcome": "inactive"}, {"compound": "CC(=O)OCC(=O)[C@@]12N=C(C)O[C@@H]1C[C@H]1[C@@H]3CCC4=CC(=O)C=C[C@]4(C)[C@H]3[C@@H](O)C[C@@]12C", "outcome": "inactive"}, {"compound": "c1cc(N(CC2CO2)CC2CO2)ccc1OCC1CO1", "note": "(centres undefined)", "outcome": "inactive"}, {"compound": "CCOC(=O)CC", "outcome": "inactive"}, {"compound": "CC(=O)Nc1ccc2c(c1)Cc1cc(NC(C)=O)ccc1-2", "outcome": "inactive"}, {"compound": "Cc1cc(=O)n(-c2ccccc2)n1C", "outcome": "inactive"}, {"compound": "O=C1CCCCCN1SSN1CCCCCC1=O", "outcome": "inactive"}, {"compound": "CCCCCCOC(=O)C(C)CC", "note": "(centres undefined)", "outcome": "inactive"}, {"compound": "CN(C)c1ccc(C(=N)c2ccc(N(C)C)cc2)cc1", "outcome": "inactive"}, {"compound": "CCN(CCC#N)c1ccc(N=Nc2c(Cl)cc([N+](=O)[O-])cc2Cl)cc1", "outcome": "inactive"}, {"compound": "O=C1c2ccccc2C(=O)C1c1nc2ccccc2c(Br)c1O", "outcome": "inactive"}, {"compound": "CCCCCCCCCCc1ccccc1", "outcome": "inactive"}, {"compound": "NNC(=O)c1cccc(C(=O)NN)c1", "outcome": "inactive"}, {"compound": "COC(=O)C1=C(C)NC(C)=C(C(=O)OCC(C)C)C1c1ccccc1[N+](=O)[O-]", "note": "(centres undefined)", "outcome": "inactive"}, {"compound": "CCOCC(=O)O", "outcome": "inactive"}, {"compound": "CC(C)c1ccc2cc(C(C)C)ccc2c1", "outcome": "inactive"}]}, {"target": "human Vitamin D Receptor (VDR), VDR (gene 7421) (UniProt P11473)", "sequence (P11473 whole entry, looked up)": "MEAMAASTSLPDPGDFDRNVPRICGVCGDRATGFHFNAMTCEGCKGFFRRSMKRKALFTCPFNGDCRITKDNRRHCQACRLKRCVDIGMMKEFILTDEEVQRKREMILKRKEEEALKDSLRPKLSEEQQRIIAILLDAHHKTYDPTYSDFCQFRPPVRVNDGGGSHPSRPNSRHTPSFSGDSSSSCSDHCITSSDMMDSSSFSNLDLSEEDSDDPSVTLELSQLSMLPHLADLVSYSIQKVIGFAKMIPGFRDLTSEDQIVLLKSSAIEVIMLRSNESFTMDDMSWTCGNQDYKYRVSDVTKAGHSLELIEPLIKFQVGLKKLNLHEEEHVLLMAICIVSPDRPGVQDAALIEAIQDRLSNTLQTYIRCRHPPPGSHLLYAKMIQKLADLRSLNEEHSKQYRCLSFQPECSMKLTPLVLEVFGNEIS", "experiment": "ATG_VDR_TRANS: Attagene TRANS-FACTORIAL HepG2 Assay for human Vitamin D Receptor (VDR) (AID 2283022)", "method_in_brief": "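Multiplexed TRANS reporter in HepG2; 24 h treatment; reporter mRNA by RT-PCR plus capillary electrophoresis; upregulation scored relative to DMSO.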", "values": [{"compound": "O=C(Oc1ccccc1)c1ccc2ccccc2c1O", "outcome": "inactive"}, {"compound": "CCN(Cc1cccc(S(=O)(=O)O)c1)c1ccc(C(=C2C=CC(=[N+](CC)Cc3cccc(S(=O)(=O)[O-])c3)C=C2)c2ccccc2)cc1", "outcome": "inactive"}, {"compound": "Cc1ccc([N+](=O)[O-])cc1S(=O)(=O)O", "outcome": "inactive"}, {"compound": "CCCCCc1ccc(Cl)cc1", "outcome": "inactive"}, {"compound": "c1cc(N(CC2CO2)CC2CO2)ccc1OCC1CO1", "note": "(centres undefined)", "outcome": "inactive"}, {"compound": "CCCCCCC1(C)CCC(=O)O1", "note": "(centres undefined)", "outcome": "inactive"}, {"compound": "CCOC(=O)CC", "outcome": "inactive"}, {"compound": "O=C(C(Cl)Cl)N1CCOC12CCCCC2", "outcome": "inactive"}, {"compound": "CC(=O)Nc1ccc2c(c1)Cc1cc(NC(C)=O)ccc1-2", "outcome": "inactive"}, {"compound": "Cc1cc(=O)n(-c2ccccc2)n1C", "outcome": "inactive"}, {"compound": "O=C1CCCCCN1SSN1CCCCCC1=O", "outcome": "inactive"}, {"compound": "C[Si](C)(CCCN)O[Si](C)(C)CCCN", "outcome": "inactive"}, {"compound": "CN(C)c1ccc(C(=N)c2ccc(N(C)C)cc2)cc1", "AC50": "156 µM (active)"}, {"compound": "C=CC(=O)OCCOC1C2CCC1C1CC=CC12", "note": "(centres undefined)", "outcome": "inactive"}, {"compound": "CC(C)(C)c1ccc(OC(=O)c2ccccc2O)cc1", "outcome": "inactive"}, {"compound": "CCCCCCCCCCc1ccccc1", "outcome": "inactive"}, {"compound": "CCCCC(CC)CCC(CC(C)C)OS(=O)(=O)O", "note": "(centres undefined)", "outcome": "inactive"}, {"compound": "O=C(O)CC(C(=O)O)C(CC(=O)O)C(=O)O", "note": "(centres undefined)", "outcome": "inactive"}, {"compound": "CC(C)(C)c1ccc(N)cc1", "outcome": "inactive"}, {"compound": "NNC(=O)c1cccc(C(=O)NN)c1", "outcome": "inactive"}, {"compound": "O=C(/C=C/C=C/c1ccc2c(c1)OCO2)N1CCCCC1", "outcome": "inactive"}, {"compound": "C=C(C)[C@@H]1CCC2=CCC[C@@H](C)[C@]2(C)C1", "outcome": "inactive"}, {"compound": "CC(C)c1ccc2cc(C(C)C)ccc2c1", "outcome": "inactive"}]}]}
